In PubChem BioAssay AID1259336 (Sattelle Laboratory, UCL Respiratory, Division of Medicine, …, 2017) one finds log2 fold change growth data, which are given here for 24 compounds.

SMILES strings stand for the structures. Calls of active or inactive are those of the source. Rule as the data show it: active = log2 fold change growth below about -1.8; inactive = the rest.

The assay can be described thus: C. elegans growth inhibition, whole organism, log2 fold change (AID 1259336).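 Also: growth scored by imaging after five days at 20 °C.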 The following applies: anthelmintic screen, stronger effect = lower value.
For the compound `COc1cccc(OC)c1C(=O)Nc1ccc(Cl)c(-c2nc3ccccc3s2)c1`, the log2 fold change growth is -0.202 (inactive).

Turning to `COc1ccc(-c2cc(NC(=O)c3ccc(F)cc3Cl)ccc2OC)cc1`, the log2 fold change growth was 0.039 (inactive).

Turning to `Cc1nn(C(=O)Nc2cccc(C(F)(F)F)c2)c(C)c1Sc1ncccn1`, the log2 fold change growth is -0.494 (inactive).

As to `O=C(C1CCN(c2cc(-n3cccc3)ncn2)CC1)N1CCc2ccccc2C1`, the log2 fold change growth was -0.11 (inactive).

With `Cc1ccc(S(=O)(=O)n2cc(-c3ccnc(N)c3)c3cc(Br)cnc32)cc1`, the log2 fold change growth was -0.39 (inactive).

`O=C(Nc1nc(-c2ccccn2)cs1)C1CC1c1ccccc1F` (centres undefined): the log2 fold change growth is -2.09 (active).

On to `COc1ccc(C(=N)N)cc1-c1cn(-c2ccc(C(=N)N)cc2)nn1`, for which the log2 fold change growth is -0.0296 (inactive).

With `O=C(NCCc1c[nH]c2ccccc12)c1cc2ccccc2oc1=O`, the log2 fold change growth is 0.481 (inactive).

As for `Cc1nc(-c2cccc(NCc3ccccc3)c2)[nH]c1C`, the log2 fold change growth was 0.123 (inactive).

For the compound `Cc1ccc2oc(-c3cc(NC(=O)Cc4ccccc4)ccc3Cl)nc2c1`, the log2 fold change growth is 0.272 (inactive).

Consider `O=C(Nc1ccccc1)c1ccc(-c2cc3ccncc3cc2OC2CCNCC2)s1`, for which the log2 fold change growth is -0.0844 (inactive).

For the compound `CCCS(=O)(=O)N1CCC(CO)(Cc2ccccc2C(F)(F)F)CC1`, the log2 fold change growth is 0.357 (inactive).

Turning to `O=C(Nc1ccc(N2CCNCC2)cc1)c1ccn2ncc(-c3cccc(Cl)c3)c2n1`, the log2 fold change growth is -0.0705 (inactive).

Turning to `c1ccc(C[C@@H]2CN(c3nccc(Oc4ccc(-n5ccnc5)cc4)n3)CCN2)cc1`, the log2 fold change growth was 0.11 (inactive).

Regarding `COc1cccc(NC(=O)c2c(NC(=O)c3cccnc3)sc3c2CCC3)c1`, the log2 fold change growth is -1.12 (inactive).

As for `CNC(=O)c1cc(S(=O)(=O)N2CCN(c3ccccn3)CC2)cs1`, the log2 fold change growth is -0.156 (inactive).

Regarding `COc1ccc(-c2nnc3ccc(-c4cccc(C(C)C)c4)cn23)cc1OC`, the log2 fold change growth is -0.151 (inactive).

For the compound `COc1cc2ncnc(NC3CCN(Cc4ccccc4)CC3)c2cc1OC`, the log2 fold change growth is -0.116 (inactive).

On to `CCn1ncc2c(NC3CCOCC3)c(CNC(=O)c3ccnn3C)c(C)nc21`, for which the log2 fold change growth was -0.407 (inactive).

As for `O=C(NC1CC1)c1ccc(CSCc2ccccc2Cl)o1`, the log2 fold change growth is 0.276 (inactive).

For the compound `Cc1nc(-c2ccccn2)nc(NCCc2ccc(S(C)(=O)=O)cc2)c1Cl`, the log2 fold change growth is -0.702 (inactive).

Take `O=C(NCc1ccoc1)N1CCN(Cc2ccc3c(c2)OCO3)CC1`: the log2 fold change growth is 0.212 (inactive).

As for `Nc1ncnc2c1c(Cc1cccc3ccccc13)nn2CC1CCNCC1`, the log2 fold change growth was -0.11 (inactive).

As to `Cc1cnc(N2CCN[C@@H](Cc3ccccc3)C2)nc1Oc1ccc(-n2ccnc2)cc1`, the log2 fold change growth is 0.245 (inactive).
